In all, about 310,000 compounds went through this assay and about 14,000 (4.5%) showed an effect of 50% or more. Effects have a minus sign here. Many of the other results were omitted from the sample, so strong results are more common in it than they were.
Target: human ether-à-go-go-related gene (hERG) potassium channel (human, UniProt Q12809)
Test: primary screen, population patch clamp on CHO cells stably expressing hERG; higher = less effect of the substance
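Note: peak tail current of the secondary pulse compared with the same well before compound.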

Sequence of human ether-à-go-go-related gene (hERG) potassium channel (Q12809 whole entry, looked up): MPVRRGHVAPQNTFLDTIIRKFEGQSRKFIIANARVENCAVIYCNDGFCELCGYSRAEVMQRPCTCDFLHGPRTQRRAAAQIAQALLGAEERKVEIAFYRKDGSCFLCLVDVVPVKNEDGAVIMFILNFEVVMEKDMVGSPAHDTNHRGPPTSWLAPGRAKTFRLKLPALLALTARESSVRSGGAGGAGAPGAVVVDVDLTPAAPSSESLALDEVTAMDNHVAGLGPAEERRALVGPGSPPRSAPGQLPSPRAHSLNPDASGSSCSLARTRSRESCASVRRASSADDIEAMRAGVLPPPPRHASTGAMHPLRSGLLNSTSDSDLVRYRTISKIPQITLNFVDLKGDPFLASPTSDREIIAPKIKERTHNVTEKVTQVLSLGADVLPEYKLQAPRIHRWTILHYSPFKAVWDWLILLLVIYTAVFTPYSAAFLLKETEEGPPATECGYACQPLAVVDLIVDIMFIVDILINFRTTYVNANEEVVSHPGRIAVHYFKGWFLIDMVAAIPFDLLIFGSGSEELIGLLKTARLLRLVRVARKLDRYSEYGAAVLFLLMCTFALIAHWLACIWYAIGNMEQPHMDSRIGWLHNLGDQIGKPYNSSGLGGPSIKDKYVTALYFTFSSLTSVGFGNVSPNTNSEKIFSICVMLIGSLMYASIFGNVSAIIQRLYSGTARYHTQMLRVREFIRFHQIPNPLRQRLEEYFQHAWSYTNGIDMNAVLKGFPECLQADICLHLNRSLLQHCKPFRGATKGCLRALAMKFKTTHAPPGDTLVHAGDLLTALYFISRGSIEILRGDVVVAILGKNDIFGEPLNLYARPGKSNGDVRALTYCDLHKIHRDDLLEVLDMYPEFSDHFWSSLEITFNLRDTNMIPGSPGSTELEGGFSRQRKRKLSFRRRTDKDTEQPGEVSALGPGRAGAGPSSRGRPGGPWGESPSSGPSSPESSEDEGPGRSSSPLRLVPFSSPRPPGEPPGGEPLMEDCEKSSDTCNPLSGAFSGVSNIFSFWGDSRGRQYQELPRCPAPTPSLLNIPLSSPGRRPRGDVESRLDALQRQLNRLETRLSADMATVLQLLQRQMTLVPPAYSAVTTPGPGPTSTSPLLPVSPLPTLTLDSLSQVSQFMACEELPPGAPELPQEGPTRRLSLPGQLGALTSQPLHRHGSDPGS

SMILES | hERG current change (%, negative = inhibition) at 10uM [%]
COc1ccc(C(=O)NC(Nc2ccc(C)cc2)C(Cl)(Cl)Cl)cc1 (centres unmarked) | -0.867
O=C1c2ccccc2C(O)(Cc2ccccc2)N1Cc1ccco1 (centres unmarked) | 10.1
Clc1ccc2[nH]c3c(NCCN4CCOCC4)ncnc3c2c1 | -61.8
COc1ccc(CN2CCSCC2)cc1O | 14.4
CC(C)C(CCNC1CCN(C)CC1)c1ccc(Cl)cc1 (centres unmarked) | 11.3
COc1ccc(NC(=O)CNC(=O)Cn2ccc3ccccc3c2=O)c(OC)c1 | 15
C/C(=N\NC(=O)CN1CCN(Cc2ccc(C)cc2)CC1)c1ccncc1 | -74.8
O=S(=O)(c1ccc(Cl)cc1)c1nc(-c2ccccc2F)oc1NCCCN1CCOCC1 | -10.4
CCOC(=O)C(NC(=O)Cc1ccccc1)(Nc1cc(C)on1)C(F)(F)F (centres unmarked) | 3.97
CCCCc1ccc(-c2nc(N)n[nH]2)cc1 | 6.27
O=C(c1cc(COc2cccc(C(F)(F)F)c2)on1)N1CCc2ccccc2C1 | 10.4
Cc1ccc(S(=O)(=O)Nc2cccc(C(=O)NCCN3CCOCC3)c2)cc1F | -1.9
CCOC(=O)C1(CC2CC2)CCN(Cc2ccc3cccc(F)c3n2)CC1 | -48.3
Cc1nn(-c2ccccc2)nc1C(=O)Nc1ccc2[nH]ncc2c1 | 6.02
c1ccc2c(CCNc3ncnc4nc[nH]c34)cccc2c1 | -6.53
Cc1ccc2oc3nc(C)c(C(=O)Nc4cccc(C(F)(F)F)c4)cc3c(=O)c2c1 | 6.48
C=CCn1c(COc2ccccc2)nnc1SCC(=O)C(C)(C)C | -13.6
CC(=O)N1N=C(c2ccc(C)cc2)OC1c1cccnc1 (centres unmarked) | 8.57
CC1=C(C(=O)N2CCCCCC2)C2(CCC(C)CC2)OC1=O (centres unmarked) | 2.11
O=[N+]([O-])c1ccc(/C=N/Nc2nc(N3CCCCC3)nc(N3CCCCC3)n2)o1 | -18.1
O=C(c1nc2ccccn2c1CN1CCC(Cc2ccccc2)CC1)N1CCCC1 | -70.7
COc1cc(NC(=O)c2cnc(N)s2)cc(C(=O)Nc2cccc(C(F)(F)F)c2)c1 | -26

SMILES | hERG current change (%, negative = inhibition) at 10uM [%]
O=C(Nc1cccnc1)C1CCCN(c2ncnc3c2nc2n3CCCCC2)C1 (centres unmarked) | -36
CCOc1cc(CNCCc2ccccc2F)ccc1OC.O=C(O)C(=O)O | -42.1
COC(=O)C1Cc2c([nH]c3ccccc23)C2(CCN(Cc3ccccc3)CC2)N1 (centres unmarked) | -68.2
C[C@H](C(=O)NCc1ccccc1)C(=O)c1ccccc1 | 18
CCOC(=O)C1CCCN(CCC(=O)Nc2cc(C)ccc2C)C1.Cl (centres unmarked) | -67.2
Cc1ccc2nc(SCC(=O)N3CCN(c4ccccc4)CC3)nc(=O)n2c1 | -47.5
C=CCNC(=S)NNC(=O)CCC(O)CCCCC (centres unmarked) | 16.4
O=c1c2c3c(sc2n(CCN2CCCC2)c(=O)n1Cc1ccco1)CCCCC3 | -68.6
COc1ccc(S(=O)(=O)NCC(c2ccc(F)cc2)N2CCN(C)CC2)cc1 (centres unmarked) | -36.4
CSc1ccccc1NC(=O)CN(Cc1ccccc1)S(C)(=O)=O | 4.1
C=CCNC(=O)C1CCN(S(=O)(=O)c2ccccc2)CC1 | -2.98
Cc1oc(-c2cccc(Cl)c2)nc1CN1CCC(C(=O)N2CCN(c3ccccn3)CC2)CC1 | -68.5
Cc1ccc(NC(=O)COC(=O)[C@H](C)NC(N)=O)c(C)c1 | 15.1
Cc1cc(C)c(C(=O)N(CCN(C)C)CC2CCCN(Cc3ccccc3F)C2)o1 (centres unmarked) | 7.61
CCc1ccccc1Nc1cc(C(=O)NCc2ccccn2)c2ccccc2n1 | -57.8
COc1ccc(C2=Nn3c([n+](C)c4ccccc43)SC2)cc1.[Br-] | -44.2
COc1ccc(N(C(=O)c2ccco2)C(C(=O)NC2CCCC2)c2ccncc2)cc1OC (centres unmarked) | 5.24
Cc1cc(N)n(-c2ccc(C(=O)O)cc2)n1.Cl | 13.6
Cl.N=c1sccn1CC(=O)Nc1ccc2c(c1)CCC2 | -14.1
Cc1ccc(OCc2cc(C(=O)NCC(C)(C)N3CCOCC3)no2)cc1C | -45.8
Cc1ccc(-c2ccc(=O)n(CCC(=O)N3CCN(c4ccccc4)CC3)n2)cc1 | -49.1
Cc1occc1-c1nnc(SCC(=O)NCCc2ccccc2)n1Cc1ccccc1 | -81.1

SMILES | hERG current change (%, negative = inhibition) at 10uM [%]
O=S(=O)(c1ccc2ccccc2c1)N1CCN(S(=O)(=O)N2CCOCC2)CC1 | -0.31
O=C(O)CSc1nnc(-c2cccs2)n1-c1ccc(Cl)cc1 | -6.94
CC1(c2ccc3c(c2)OCCCO3)NC(=O)N(CC(=O)NCCc2ccccc2)C1=O (centres unmarked) | -7.38
COc1cc(Cl)c(C)cc1NC(=O)c1ccccc1NC(=O)CN1CCOCC1 | -58.7
CCCOC(=O)CCCCCCCCC(O)CN1CCCCC1.Cl (centres unmarked) | -30
O=C(CN1CCOCC1)Nc1c2c(nc3ccccc13)N(Cc1ccccc1)CC2.O=C(O)C(=O)O | -68.9
O=S(=O)(NC1CCCC1)c1cc(F)ccc1F | -8.75
Cc1ccc(C(=O)N2CCN(c3ccccc3)CC2)cc1C | 4.41
Cc1ccc(Cn2c(Sc3nnc(C)s3)nc3c2c(=O)[nH]c(=O)n3C)cc1 | -46.8
Cc1ccc(NC(=O)COC(=O)CCc2c[nH]c3ccccc23)cc1[N+](=O)[O-] | 10.4
CCN(CCn1cccn1)C(=O)CCc1nnc(CCc2ccccc2OC)o1 | 5.73
CCn1cc(CN2CCC(C(=O)Nc3ccc(Oc4cccnc4)cc3)CC2)c(C)n1 | -18.4
COc1ccc2ccccc2c1CNC(C)CCc1ccccc1.O=C(O)C(=O)O (centres unmarked) | -77.8
O=C(NCCN1CCOCC1)c1csc2c1CCCCC2 | 5.21
Cn1c(SCC2CCCO2)nnc1-c1ccc([N+](=O)[O-])cc1 (centres unmarked) | -63.8
O=C1CC(c2cc(-c3ccccc3)no2)C1 | -9.96
CCOC(=O)N1CCC(N2Cc3cccc(C(=O)Nc4ccc(N(CC)CC)cc4C)c3C2=O)CC1 | -7.16
CCOc1ccc(S(=O)(=O)N2CCN(C(=S)NCc3ccccc3)CC2)cc1 | -18.2
COc1ccc(/C=C2\SC(=S)N(NS(=O)(=O)c3ccccc3)C2=O)c(OC)c1 | -33.1
CCOc1ccccc1N1CCN(CC(O)COCc2cccs2)CC1 (centres unmarked) | -32.1
CC(C)[C@H](NC(=O)c1ccccc1)C(=O)OCC(=O)c1ccc2c(c1)NC(=O)CO2 | -26.3
CCN1/C(=C/C(=O)c2ccco2)Sc2ccccc21 | 8.09

SMILES | hERG current change (%, negative = inhibition) at 10uM [%]
Cn1c(OCc2cccnc2)nc2c1c(=O)n(Cc1ccc(F)cc1)c(=O)n2C | -51.9
COC(=O)[C@@]1(Cc2ccc(F)cc2)[C@H]2c3cc(C(=O)N(C)C)n(CCc4ccc(OC)c(Br)c4)c3C[C@H]2CN1C(=O)c1ccccc1 | -2.99
CCCc1ccc2oc(C(=O)N(C)Cc3cnccn3)c(C)c2c1 | -10.9
CN(NS(=O)(=O)c1ccc(Br)cc1)c1nc(C(F)(F)F)nc2ccccc12 | 12.2
CC1=C2[C@@H]3OC(=O)[C@H](C)C3CC[C@@]2(C)C=CC1=O (some centres unmarked) | 27.7
COc1ccc(C(=S)N2CCOCC2)cc1OC(=O)c1ccc([N+](=O)[O-])cc1 | -63
CC(C)CN(CCCNC(=O)CN1N=C(c2ccc(Cl)cc2)CCC1=O)CC(C)C | -21.8
Cn1cc(CN2CCCC(C(=O)c3ccc(-c4ccccc4)cc3)C2)cn1 (centres unmarked) | -34.4
CCN1/C(=C/c2ccc3ccccc3[n+]2CCCS(=O)(=O)[O-])C=Cc2cc(C)ccc21 | 24.2
O=C(C1CCCN(S(=O)(=O)c2cc(Cl)ccc2Cl)C1)N1CCCCCC1 (centres unmarked) | -62.4
COc1ccccc1NC(=O)N1CCCC1C(=O)NCc1cccs1 (centres unmarked) | 0.509
O=C(Cc1cccc2ccccc12)Nc1ccc2c(c1)C(=O)NC2=O | 9.52
O=C(C1CCN(c2nc3ccc(Br)cc3s2)CC1)N1CCC2(CC1)OCCO2 | -62.3
Cc1cc(C)nc(Nc2ncn[nH]2)n1 | -73.3
CC(CN1CCOCC1)C(=O)c1ccccc1.Cl (centres unmarked) | 8.47
Cc1c(N=Cc2cccnc2)c(=O)n(-c2ccccc2)n1C | 2.93
Cc1ccc(-c2nnc(Nc3ccccc3)c3ccccc23)cc1S(=O)(=O)NCC1CCCO1 (centres unmarked) | -40.5
N#CC1=C(N)NC(SCC(=O)Nc2ccc(Br)cc2)=C(C#N)C12CCCCC2 | 13.4
CCN1CCN(C(CNS(=O)(=O)c2ccc(C)cc2)c2cccnc2)CC1 (centres unmarked) | -35.9
C=CCOc1ccccc1CN1CCC(Cc2ccccc2)CC1 | -70.3
